# The entries come from a sample that favours the strongest signals as a whole.
# Tests used:
# Assay in all cases: glycan array binding signal (z-score within array); higher = stronger binding
# Details in all cases: glycan notation: IUPAC condensed, linker removed
# [1] = molecular target: Fuc(a1-2)Gal(b1-4)GlcNAc(b1-2)[Fuc(a1-2)Gal(b1-4)GlcNAc(b1-4)]Man(a1-3)[Fuc(a1-2)Gal(b1-4)GlcNAc(b1-2)Man(a1-6)]Man(b1-4)GlcNAc(b1-4)GlcNAc
# Outline: (§1)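 Arrays were curated from the Consortium for Functional Glycomics database, 3228 in total, and kept only where the protein sequence was available. Binding is expressed as a within-array Z-score. This score was averaged across arrays of the same protein sequence at different concentrations or buffers and across linkers, and negative values can be read as non-binding.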
# [2] = molecular target: Fuc(a1-2)Gal(b1-4)GlcNAc(b1-6)GalNAc
# Outline: as §1
# [3] = molecular target: Fuc(a1-2)Gal(b1-4)[Fuc(a1-3)]GlcNAc(b1-2)[Fuc(a1-2)Gal(b1-4)[Fuc(a1-3)]GlcNAc(b1-4)]Man(a1-3)[Fuc(a1-2)Gal(b1-4)[Fuc(a1-3)]GlcNAc(b1-2)Man(a1-6)]Man(b1-4)GlcNAc(b1-4)GlcNAc
# Outline: as §1
# [4] = molecular target: Fuc(a1-2)Gal(b1-4)[Fuc(a1-3)]GlcNAc(b1-3)Gal(b1-4)[Fuc(a1-3)]GlcNAc(b1-3)Gal(b1-4)[Fuc(a1-3)]GlcNAc
# Outline: as §1
# [5] = molecular target: Fuc(a1-2)Gal6S(b1-3)GlcNAc
# Outline: as §1
# [6] = molecular target: Fuc(a1-2)Gal6S(b1-4)Glc
# Outline: as §1
# [7] = molecular target: Fuc(a1-2)[Gal(a1-4)]Gal(b1-4)GlcNAc
# Outline: as §1
# [8] = molecular target: Fuc(a1-3)[Gal(b1-4)]GlcNAc
# Outline: as §1
# [9] = molecular target: Fuc(a1-3)[Gal(b1-4)]GlcNAc(b1-2)Man
# Outline: as §1
# [10] = molecular target: Gal(a1-3)Gal(b1-3)GlcNAc(b1-2)Man(a1-3)[Gal(a1-3)Gal(b1-3)GlcNAc(b1-2)Man(a1-6)]Man(b1-4)GlcNAc(b1-4)GlcNAc
# Outline: as §1
# [11] = molecular target: Gal(a1-3)Gal(b1-4)GlcNAc
# Outline: as §1
# [12] = molecular target: Gal(a1-3)Gal(b1-4)GlcNAc(b1-2)Man(a1-3)[Gal(a1-3)Gal(b1-4)GlcNAc(b1-2)Man(a1-6)]Man(b1-4)GlcNAc(b1-4)GlcNAc
# Outline: as §1
# [13] = molecular target: Gal(a1-3)Gal(b1-4)[Fuc(a1-3)]GlcNAc
# Outline: as §1
# [14] = molecular target: Gal(a1-3)[Gal(a1-4)]Gal(b1-4)GlcNAc
# Outline: as §1
# [15] = molecular target: Gal(a1-4)Gal(b1-3)GlcNAc(b1-2)Man(a1-3)[Gal(a1-4)Gal(b1-3)GlcNAc(b1-2)Man(a1-6)]Man(b1-4)GlcNAc(b1-4)GlcNAc
# Outline: as §1
# [16] = molecular target: Gal(a1-4)Gal(b1-4)GlcNAc
# Outline: as §1
# [17] = molecular target: Gal(a1-4)Gal(b1-4)GlcNAc(b1-2)Man(a1-3)[Gal(a1-4)Gal(b1-4)GlcNAc(b1-2)Man(a1-6)]Man(b1-4)GlcNAc(b1-4)GlcNAc
# Outline: as §1
# [18] = molecular target: Gal(a1-4)Gal(b1-4)GlcNAc(b1-3)Gal(b1-4)Glc
# Outline: as §1
# [19] = molecular target: Gal(a1-4)GlcNAc
# Outline: as §1
# [20] = molecular target: Gal(b1-3)Gal(b1-4)GlcNAc(b1-2)Man(a1-3)[Gal(b1-3)Gal(b1-4)GlcNAc(b1-2)Man(a1-6)]Man(b1-4)GlcNAc(b1-4)GlcNAc
# Outline: as §1
# [21] = molecular target: Gal(b1-3)GalNAc(b1-3)Gal(a1-4)Gal(b1-4)Glc
# Outline: as §1
# [22] = molecular target: Gal(b1-3)GlcNAc(b1-3)Gal(b1-4)Glc
# Outline: as §1
# [23] = molecular target: Gal(b1-4)GlcNAc(b1-2)Man(a1-6)[Man(a1-3)]Man(b1-4)GlcNAc(b1-4)GlcNAc
# Outline: as §1
# [24] = molecular target: Gal3S(b1-3)GlcNAc
# Outline: as §1
# [25] = molecular target: Gal3S(b1-3)[Fuc(a1-4)]GlcNAc
# Outline: as §1
# [26] = molecular target: GalNAc(b1-3)Gal(a1-4)Gal(b1-4)GlcNAc(b1-3)Gal(b1-4)Glc
# Outline: as §1
# [27] = molecular target: GalNAc(b1-4)GlcNAc
# Outline: as §1
# [28] = molecular target: GlcNAc(a1-4)Gal(b1-4)GlcNAc(b1-3)Gal(b1-4)Glc
# Outline: as §1
# [29] = molecular target: GlcNAc(a1-4)Gal(b1-4)GlcNAc(b1-3)Gal(b1-4)[Fuc(a1-3)]GlcNAc(b1-3)Gal(b1-4)[Fuc(a1-3)]GlcNAc
# Outline: as §1
# [30] = molecular target: GlcNAc(b1-2)Man(a1-3)[GlcNAc(b1-2)Man(a1-6)]Man(b1-4)GlcNAc(b1-4)[Fuc(a1-6)]GlcNAc
# Outline: as §1
# [31] = molecular target: GlcNAc(b1-2)[GlcNAc(b1-6)]Man(a1-6)[GlcNAc(b1-2)Man(a1-3)]Man(b1-4)GlcNAc(b1-4)[Fuc(a1-6)]GlcNAc
# Outline: as §1
# [32] = molecular target: GlcNAc(b1-3)Gal(b1-4)GlcNAc(b1-3)GalNAc
# Outline: as §1
# [33] = molecular target: GlcNAc(b1-3)[GlcNAc(b1-4)][GlcNAc(b1-6)]GlcNAc
# Outline: as §1
# [34] = molecular target: Man(a1-2)Man(a1-3)Man
# Outline: as §1
# [35] = molecular target: Neu5Ac(a2-3)Gal(b1-4)GlcNAc(b1-2)Man(a1-3)[GlcNAc(b1-4)][Neu5Ac(a2-3)Gal(b1-4)GlcNAc(b1-2)Man(a1-6)]Man(b1-4)GlcNAc(b1-4)GlcNAc
# Outline: as §1
# [36] = molecular target: Neu5Ac(a2-3)Gal(b1-4)GlcNAc(b1-3)Gal(b1-4)[Fuc(a1-3)]GlcNAc
# Outline: as §1
# [37] = molecular target: Neu5Ac(a2-3)[GalNAc(b1-4)]Gal(b1-4)Glc
# Outline: as §1
# [38] = molecular target: Neu5Ac(a2-6)Gal(b1-4)GlcNAc6S
# Outline: as §1
# [39] = molecular target: Neu5Gc(a2-8)Neu5Ac(a2-3)Gal(b1-4)GlcNAc
# Outline: as §1
binder,measurement,setting,value
"PA-IL (Pseudomonas aeruginosa), Q05097 (protein) MAWKGEVLANNEAGQVTSIIYNPGDVITIVAAGWASYGPTQKWGPQGDREHPDQGLICHDAFCGALVMKIGNSGTIPVNTGLFRWVAPNNVQGAITLIYNDVPGTYGNNSGSFSVNIGKDQS",glycan array binding signal (z-score),[1],-0.197
same,glycan array binding signal (z-score),[2],-0.201
same,glycan array binding signal (z-score),[3],-0.185
same,glycan array binding signal (z-score),[4],-0.213
same,glycan array binding signal (z-score),[5],-0.225
same,glycan array binding signal (z-score),[6],-0.229
same,glycan array binding signal (z-score),[7],5.44
same,glycan array binding signal (z-score),[8],-0.224
same,glycan array binding signal (z-score),[9],-0.233
same,glycan array binding signal (z-score),[10],0.015
same,glycan array binding signal (z-score),[11],5.08
same,glycan array binding signal (z-score),[12],6.97
same,glycan array binding signal (z-score),[13],5.02
same,glycan array binding signal (z-score),[14],6.55
same,glycan array binding signal (z-score),[15],7.29
same,glycan array binding signal (z-score),[16],4.79
same,glycan array binding signal (z-score),[17],8.23
same,glycan array binding signal (z-score),[18],5.73
same,glycan array binding signal (z-score),[19],3.63
same,glycan array binding signal (z-score),[20],7.65
same,glycan array binding signal (z-score),[21],-0.228
same,glycan array binding signal (z-score),[22],-0.228
same,glycan array binding signal (z-score),[23],-0.237
same,glycan array binding signal (z-score),[24],-0.229
same,glycan array binding signal (z-score),[25],-0.225
same,glycan array binding signal (z-score),[26],-0.228
same,glycan array binding signal (z-score),[27],-0.236
same,glycan array binding signal (z-score),[28],-0.23
same,glycan array binding signal (z-score),[29],-0.203
same,glycan array binding signal (z-score),[30],-0.214
same,glycan array binding signal (z-score),[31],-0.217
same,glycan array binding signal (z-score),[32],-0.221
same,glycan array binding signal (z-score),[33],-0.228
same,glycan array binding signal (z-score),[34],-0.226
same,glycan array binding signal (z-score),[35],-0.244
same,glycan array binding signal (z-score),[36],-0.226
same,glycan array binding signal (z-score),[37],-0.226
same,glycan array binding signal (z-score),[38],-0.228
same,glycan array binding signal (z-score),[39],-0.245
